# Screening results: PubChem, several laboratories
# An excerpt weighted towards active compounds, which were near 3.1% of everything screened.
# Bead autofluor = flagged as autofluorescent in microsphere protease counterscreen. compound autofluorescence counterscreen, microsphere flow cytometry; hits give high values. fluorescence intensity (no concentration beside the values). 360,000 compounds, 3.1% hits. AID 624483; in the data active means fluorescence intensity above about 16000; inconclusive means no clear call, values can overlap the other calls
# Anthrax LF inh2 = anthrax lethal factor protease inhibition; P15917; multiplex microsphere protease cleavage assay, LF; inhibition, % at 10 µM; 360,000 compounds, 0.12% hits; AID 588501; further: plate controls were buffer without enzyme for full effect and enzyme alone for no effect
# Target sequence (P15917 whole entry, looked up): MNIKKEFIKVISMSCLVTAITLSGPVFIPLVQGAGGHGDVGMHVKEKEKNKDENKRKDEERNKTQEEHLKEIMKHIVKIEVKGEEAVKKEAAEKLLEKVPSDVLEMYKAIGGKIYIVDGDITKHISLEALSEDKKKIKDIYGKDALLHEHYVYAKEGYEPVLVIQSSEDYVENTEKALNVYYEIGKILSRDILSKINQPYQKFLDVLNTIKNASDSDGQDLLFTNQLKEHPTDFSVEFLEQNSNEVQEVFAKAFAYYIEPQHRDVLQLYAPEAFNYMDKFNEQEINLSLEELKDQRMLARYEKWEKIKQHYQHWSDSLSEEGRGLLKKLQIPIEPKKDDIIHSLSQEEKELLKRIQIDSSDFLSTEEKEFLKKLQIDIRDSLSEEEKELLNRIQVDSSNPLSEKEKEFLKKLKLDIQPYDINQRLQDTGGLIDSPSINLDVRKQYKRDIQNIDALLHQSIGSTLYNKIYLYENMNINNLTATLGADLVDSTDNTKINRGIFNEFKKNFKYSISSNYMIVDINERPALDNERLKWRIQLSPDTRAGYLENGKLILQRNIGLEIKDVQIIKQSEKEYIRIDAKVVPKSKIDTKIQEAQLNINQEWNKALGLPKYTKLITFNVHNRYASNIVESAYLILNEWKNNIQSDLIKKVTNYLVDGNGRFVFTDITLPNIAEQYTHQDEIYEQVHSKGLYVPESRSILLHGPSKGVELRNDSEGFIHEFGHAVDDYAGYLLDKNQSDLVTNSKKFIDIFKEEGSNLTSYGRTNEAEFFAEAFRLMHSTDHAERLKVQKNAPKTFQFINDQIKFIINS
# SSB-PriA inh = inhibitors of Klebsiella pneumoniae PriA binding to SSB C-terminal tail; AlphaScreen SSBct-PriA binding, biotinylated peptide; inhibition, % at 33 µM; 430,000 compounds, 0.6% hits; AID 1272365; in the data active means inhibition mostly above about 37%, no sharp cut-off; inactive means mostly below about 20%;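 further: plate controls were negative control peptide for no effect and reference peptide for full effect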
# BoNT A protease = blocks Botulinum neurotoxin A light chain protease; 360,000 compounds, 0.17% hits; multiplex microsphere protease substrate cleavage, flow cytometry; inhibition, % at 10 µM; further: plate controls were buffer without enzyme for full effect and enzyme alone for no effect
# BoNT-F LC inh = inhibitors of Botulinum neurotoxin F light chain protease. 360,000 compounds, 0.22% hits. inhibition, % at 10 µM. Multiplex microsphere protease cleavage assay, flow cytometry. AID 588497; in the data active means inhibition above about 35%, passing the limit was not always enough; inconclusive means no clear call, values can overlap the other calls; further: plate controls were buffer without enzyme for full effect and enzyme alone for no effect
# Numbers without * were called inactive; ? = inconclusive; . = no result given. Unless noted, no stated cut-off is given here; in the data, active means inhibition above about 30%; inconclusive means no clear call, values can overlap the other calls; inactive means below that.
SMILES,Bead autofluor,Anthrax LF inh2,SSB-PriA inh,BoNT A protease,BoNT-F LC inh
Cn1cnnc1SCC(=O)Nc1ccc2nc(SCc3ccccc3Cl)sc2c1,25037*,-6,6,?,-14
Cc1cc2cc(CNC(=O)c3cccc([N+](=O)[O-])c3)ccc2n1C,4361,-6,20,2,-9
O=C(O)c1ccc(-n2nnnc2SCc2ccccc2)cc1,9113,4,-4,0,-1
CC(=O)Nc1ccc(SCC(=O)N(CCC#N)c2ccc(C)cc2)cc1,16531*,-2,-4,-2,-6
CCOC(=O)c1c(NC(=O)CSc2nnc(C)s2)sc(C)c1C,.,.,-12,.,.
CCOC(=O)c1c(-c2ccc(C)o2)csc1NC(=S)NC(=O)N(C)C,18614*,-1,-3,6,8
CCC1CCCCN1c1nc(-c2cccc(OC)c2O)nc2ccccc12 (stereo not given),16896*,-6,7,-3,-4
O=C1C(=Cc2ccc(Br)o2)C(=O)c2ccccc21,7134,6,37,3,34*
NC(=O)C(=NOC(=O)c1ccco1)c1nc(-c2ccc(Br)cc2)cs1,.,.,-16,.,.
CC1(C)Cc2cccc(OCC(=O)N3CCC(Cn4cccn4)CC3)c2O1,.,.,-7,.,.
CC(C)(Oc1cccc2ccccc12)C(=O)O,17702*,-3,-18,-2,-6
NC(=O)c1ccsc1NC(=O)C1CCCN1S(=O)(=O)c1ccc(Cl)s1 (stereo not given),.,.,-7,.,.
O=C(Nc1ccc(CN2CCOCC2)cc1)c1ccc(Cl)cc1,3466,-13,-8,0,-2
CCS(=O)(=O)N1N=C(c2cccc(NS(C)(=O)=O)c2)CC1c1ccc(C)cc1 (stereo not given),21472*,17,-9,26,-1
CCOC(=O)C1CCCCN1C(=O)CCc1c(C)nc2ncnn2c1C (stereo not given),21476*,2,-9,-5,-5
Cc1ccc2c(c1)N(CC(=O)N(Cc1ccc3c(c1)OCO3)CC1CCCO1)C(=O)C(C)O2 (stereo not given),23947*,1,6,0,-3
CCCNC(=O)COC(=O)c1ccc(OCC(=O)Nc2ccccc2OC)c(OC)c1,4248,0,-14,1,10
CC1Cc2ccccc2N1C(=O)CSc1nnc(-c2ccc(S(=O)(=O)N3CCCC3)cc2)o1 (stereo not given),20428*,-1,-5,?,-4
O=S(=O)(c1ccccc1C(F)(F)F)N1CCN(S(=O)(=O)c2ccccc2C(F)(F)F)CC1,22001*,-3,-11,1,3
CCCOc1ccc(-c2nc(=S)[nH][nH]2)cc1,22693*,-3,-10,?,-1
Cc1csc(NC(=O)C2C3C=CC(C3)C2C(=O)O)n1 (stereo not given),21611*,1,-7,?,8
COc1ccc(C(C(=O)NC2CCCCC2)N(C(=O)c2sc(C)nc2C)c2ccccc2)cc1 (stereo not given),2785,-2,-4,0,-1
O=C(c1ccc(Cl)s1)N1CCC(c2cccs2)CC1,.,.,-10,.,.
CCC(Oc1ccccc1F)C(=O)Nc1ccc2c(c1)n(C)c(=O)n2C (stereo not given),4019,-7,-8,2,38*
O=C(COC(=O)C1(c2ccc(F)cc2)CCCC1)NC1CC1,17844*,1,-13,-3,-3
SMILES,Bead autofluor,Anthrax LF inh2,SSB-PriA inh,BoNT A protease,BoNT-F LC inh
C=CCc1cc(C=O)cc(OC)c1OCc1c(Cl)cccc1Cl,24171*,-2,-17,?,-5
Cc1csc(SCC(=O)Nc2ccc(Cl)cn2)n1,4502,1,-7,0,-4
CCn1c(Cc2ccccc2)nnc1SCC(=O)Nc1ccc2c(c1)OCCO2,17692*,-16,-6,?,19
Cc1ccc(S(=O)(=O)Nc2nc(CCC(=O)NCCC3=CCCCC3)cs2)cc1,.,.,-10,.,.
NS(=O)(=O)c1ccc(NC(=O)NC2CCCCC2)cc1,2005,-3,2,0,-5
CCOC(=O)CSCC(=O)Nc1cc(C)ccc1C,26149*,-2,-2,-9,-10
O=C(c1ccno1)N1CC(S(=O)(=O)C2CCCCC2)C1,.,.,-14,.,.
O=C(CCl)Nc1ccccc1Sc1ccc(Cl)cc1,20704*,1,-36,-3,-5
Nc1ccc(C=C2C=Cc3ccccc32)cc1,4025,-10,18,0,-11
CC(=O)Nc1ccc(C2=NNC(=Nc3cccc(S(=O)(=O)N(C)C)c3)SC2)cc1,2333,2,53*,1,-4
NC(=O)CN1CCN(Cc2nc3ccccc3n2Cc2ccccc2)CC1,.,.,2,.,.
Cc1cc(=O)[nH]c(-n2nc(C)c(CCC(=O)Nc3nnc(C)s3)c2C)n1,.,.,-1,.,.
Cc1nn(Cc2ccc(Cl)cc2Cl)c(C)c1NC(=O)c1nn(C)cc1Cl,10190,-1,-1,0,-5
Cc1nc2ccccc2n1Cc1ccc(C(=O)NCc2ccco2)o1,.,.,3,.,.
O=C(O)CNc1nc(-c2ccccc2)nc2c1oc1ccccc12,4190,1,3,1,-9
O=C(Nc1ccc([N+](=O)[O-])cc1)Nc1ccc2c3c(cccc13)CC2,.,.,38*,.,.
O=C(c1ccccc1C(F)(F)F)N1CCC(S(=O)(=O)Cc2ccco2)CC1,.,.,-10,.,.
COCCCNC(=O)c1c(N)n(-c2ccc3c(c2)OCO3)c2nc3ccccc3nc12,4028,8,-22,11,-5
COc1ccccc1CC(=O)N1CCN(c2ccc(-c3ccccn3)nn2)CC1,.,.,158*,.,.
CCC(C)Nc1nc(-c2cccc(OC)c2O)nc2ccccc12 (stereo not given),3087,-3,19,-1,?
CC1CCN(Cc2c(O)ccc3c(=O)c(-c4nc5ccccc5s4)c(N)oc23)CC1,2127,0,-2,0,-4
FC(F)(F)c1cc(C(F)(F)F)c2ccc(Oc3ccccc3)nc2n1,15838,0,-8,1,-2
O=C(NCc1ccc2c(c1)OCO2)c1ccccc1Cl,6446,-6,-6,-1,-3
CCS(=O)(=O)N1CCN(C(=O)COc2ccc(-c3ccccc3)cc2)CC1,22952*,-21,-21,0,0
COCCOCCOCCC(=O)NC1CC2CCC1(C)C2(C)C (stereo not given),21940*,-12,-11,2,0
SMILES,Bead autofluor,Anthrax LF inh2,SSB-PriA inh,BoNT A protease,BoNT-F LC inh
CCCCCn1c(=NC(C)=O)c(C#N)cc2c(=O)n3ccccc3nc21,23665*,0,-6,2,0
Cc1ccc(C2(CC(=O)N3CCCC3)CCOC(C(C)C)C2)cc1 (stereo not given),5863,4,-2,0,-2
CCCCCc1nc(-c2nonc2N)no1,3362,-6,-9,-3,-22
Oc1ccccc1-c1ccn[nH]1,3473,-8,9,0,-6
Cc1cc(C)c(S(=O)(=O)NCCn2ncccc2=O)c(C)c1,.,.,-2,.,.
O=C(Nc1ccc2cn[nH]c2c1)c1coc(NC(=O)c2cccs2)n1,.,.,-16,.,.
O=C(O)CN1C(=O)/C(=C/c2ccc(-c3ccccc3F)o2)SC1=S,.,.,-15,.,.
COCCn1c(=NC(=O)C2CC2)sc2cc(Br)ccc21,.,.,-3,.,.
C=CCn1c(-c2ccc(OC)cc2)cnc1SCC(=O)Nc1cccc(Cl)c1,.,.,39*,.,.
